Data taken from PubChem BioAssay (Tox21).
Records with an inconclusive call do not appear. Active and inactive are the calls of the source. Unless noted, calls come from the whole dose curve; as a rule, active = well fitted curve in the direction sought with a large enough effect in the repeat runs; inconclusive = weak or mixed curves; inactive = no such curve, though single readings can be large; an effect the other way counts as inactive or inconclusive.

How the values were obtained:
[1] = target: Thyrotropin receptor (Homo sapiens) (UniProt P16473); test: qHTS assay to identify small molecule agonists of the thyroid stimulating hormone receptor (TSHR) signaling pathway (AID 1224843; calls by dose curve; note: nearly all actives have a fitted effect of over 45% in size)
Thyrotropin receptor (Homo sapiens), sequence (P16473 whole entry, looked up): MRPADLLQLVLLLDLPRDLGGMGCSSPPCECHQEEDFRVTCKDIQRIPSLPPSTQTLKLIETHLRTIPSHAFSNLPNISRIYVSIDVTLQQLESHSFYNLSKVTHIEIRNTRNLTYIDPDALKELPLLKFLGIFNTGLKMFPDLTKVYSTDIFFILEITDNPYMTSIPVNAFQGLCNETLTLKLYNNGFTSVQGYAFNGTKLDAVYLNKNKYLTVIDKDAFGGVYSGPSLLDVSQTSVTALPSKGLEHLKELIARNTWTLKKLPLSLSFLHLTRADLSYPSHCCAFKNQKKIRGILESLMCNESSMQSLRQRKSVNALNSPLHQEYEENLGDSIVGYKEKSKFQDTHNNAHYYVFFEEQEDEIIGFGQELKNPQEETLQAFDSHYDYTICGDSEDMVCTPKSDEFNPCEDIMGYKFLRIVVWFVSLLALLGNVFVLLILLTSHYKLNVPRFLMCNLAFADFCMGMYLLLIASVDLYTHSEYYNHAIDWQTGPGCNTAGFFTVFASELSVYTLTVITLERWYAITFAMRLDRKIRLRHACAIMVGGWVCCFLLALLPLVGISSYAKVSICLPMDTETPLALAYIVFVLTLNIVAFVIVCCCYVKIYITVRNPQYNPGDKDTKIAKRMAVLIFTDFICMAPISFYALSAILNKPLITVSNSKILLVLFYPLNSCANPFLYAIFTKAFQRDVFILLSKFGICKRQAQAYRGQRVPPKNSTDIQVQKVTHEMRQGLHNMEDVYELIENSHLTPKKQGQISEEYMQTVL
In short: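 HEK293/TSHR, 800 cells/well; cpd 30 min RT; add cAMP-d2 + anti-cAMP-cryptate, 1 h RT; fluorescence read on plate reader. 15-pt titration, n=3.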

[2] = qHTS assay to identify small molecule agonists of the hypoxia (HIF-1) signaling pathway - cell viability counter screen (AID 1224844; calls by dose curve; note: nearly all actives have a fitted effect of over 50% in size)
In short: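 Viability counter screen: HRE-bla ME-180 cells plated 5 hrs before compound addition, treated 17 hrs at 37C and 5% CO2, then CellTiter-Glo added after the FRET reporter read; luminescence after 30 min.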

[3] = qHTS assay to identify small molecule agonists of H2AX (AID 1224845; active = well fitted activation curve with a large enough effect in the signal ratio in the repeat runs, not every such curve was filed as active; the % refers to the signal ratio)
In short: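 Wild-type CHO-K1 cells, plated overnight, exposed 3hr at 37C to 15 concentrations (0.76% DMSO final). Lysed, then HTRF anti-pH2AX (S139) cryptate and anti-H2AX-d2 antibodies, 24 hr room temperature; 665/620 nm emission read.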

[4] = qHTS assay to identify small molecule agonists of the hypoxia (HIF-1) signaling pathway (AID 1224846; active = well fitted activation curve with a large enough effect in the signal ratio in the repeat runs, not every such curve was filed as active; the % refers to the signal ratio)
In short: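 Agonist mode reporter screen. ME-180 cells stably expressing bla under HRE control received test compounds in DMSO for 17 hrs (37C, 5% CO2), and beta-lactamase activity was then detected with the CCF4-AM FRET substrate.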

[5] = qHTS assay to identify small molecule agonists of H2AX - cell viability counter screen (AID 1224847; calls by dose curve; note: top concentration of the series differs between compounds; nearly all actives have a fitted effect of over 30% in size)
In short: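 We seed wild-type CHO-K1 cells overnight, treat them for 3 hr at 37C with compounds in 15-concentration series, and quantify remaining viability by CellTiter-Glo luminescence.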

[6] = qHTS assay to identify small molecule antagonists of the estrogen related receptor (ERR) signaling pathway from Tox21 library (AID 1224848); note: nearly all actives have a fitted effect of over 50% in size
In short: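 Compounds dissolved in DMSO are pin-transferred onto ERR reporter cells (2,000 per well) that have settled for 6 h at 37 C. Plates then incubate 18 h at 37 C before ONE-Glo luciferase reagent and a luminescence read 30 min later.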

[7] = qHTS RealTime-Glo MT Cell Viability Assay in HepG2 cells - 24 hour (AID 1224867); note: nearly all actives have a fitted effect of over 50% in size
In short: (§1)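 Compound treatment began 5 h after plating HepG2 cells (600/well) with NanoLuc luciferase and prosubstrate. Plates stayed at 37 C for 40 h; luminescence was captured at six time points, 0 h through 40 h.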

[8] = A CellTox Green Cytotoxicity Assay to monitor cytotoxicity in HEK293 cells - 0 hour (AID 1224869); note: nearly all actives have a fitted effect of over 50% in size
In short: (§2)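 Dead-cell fluorescence measured kinetically: asymmetric cyanine dye, HEK293, 600 cells/well, 5 h settle, 23 nL cpd/DMSO, 37 C, reads 0–40 h every 8 h.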

[9] = qHTS RealTime-Glo MT Cell Viability Assay in HepG2 cells - 40 hour (AID 1224870); note: nearly all actives have a fitted effect of over 50% in size
In short: (§3)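 HepG2 cells (600/well) mixed with RealTime-Glo MT reagent, settled 5 h at 37 C/5% CO2 before compound addition. Nonlytic NanoLuc luminescence from viable-cell prosubstrate reduction read repeatedly during 40 h treatment at 37 C.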

[10] = qHTS RealTime-Glo MT Cell Viability Assay in HepG2 cells - 8 hour (AID 1224873); note: nearly all actives have a fitted effect of over 55% in size
In short: as §3

[11] = A CellTox Green Cytotoxicity Assay to monitor cytotoxicity in HEK293 cells - 24 hour (AID 1224875); note: nearly all actives have a fitted effect of over 45% in size
In short: as §2

[12] = A CellTox Green Cytotoxicity Assay to monitor cytotoxicity in HepG2 cells - 16 hour (AID 1224876); note: nearly all actives have a fitted effect of over 45% in size
In short: (§4)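 First, HepG2 cells (600/well) mixed with reagent were plated; second, after 5 h at 37 C they received compounds via pintool; third, fluorescence was measured at 0 h through 40 h at 8 h intervals.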

[13] = qHTS RealTime-Glo MT Cell Viability Assay in HepG2 cells - 32 hour (AID 1224877); note: nearly all actives have a fitted effect of over 55% in size
In short: as §1

[14] = A CellTox Green Cytotoxicity Assay to monitor cytotoxicity in HepG2 cells - 24 hour (AID 1224878); note: nearly all actives have a fitted effect of over 45% in size
In short: as §4

[15] = A CellTox Green Cytotoxicity Assay to monitor cytotoxicity in HepG2 cells - 40 hour (AID 1224879); note: nearly all actives have a fitted effect of over 40% in size
In short: as §4

[16] = qHTS RealTime-Glo MT Cell Viability Assay in HEK293 cells - 32 hour (AID 1224868)
In short: (§5)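 Quantitative high-throughput screen of the Tox21 10K library in HEK293: cells and RealTime-Glo reagents plated together, compound added at 5 h, luminescence monitored through 40 h at 37 C.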

[17] = qHTS RealTime-Glo MT Cell Viability Assay in HEK293 cells - 16 hour (AID 1224872)
In short: as §5

[18] = qHTS RealTime-Glo MT Cell Viability Assay in HEK293 cells - 40 hour (AID 1224874); details: RealTime-Glo luminescence; max response: active compounds read low; note: nearly all actives have a fitted effect of over 50% in size
In short: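 600 HEK293 cells per well, dispensed already mixed with RealTime-Glo MT reagents. Compound dosing came 5 h later. The same wells were read for luminescence at 0, 8, 16, 24, 32 and 40 h of exposure at 37 C.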

[19] = qHTS assay to identify small molecule agonists of the estrogen related receptor (ERR) signaling pathway from Tox21 library (AID 1224849; calls by dose curve; note: nearly all actives have a fitted effect of over 15% in size); details: ERR reporter cell line, ONE-Glo luciferase, 18 h; at 92.4 µM (top of the series) unless noted
In short: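 Quantitative HTS in agonist format: NTP ERR cell line, compounds transferred in DMSO after 6 h plating, 18 h incubation at 37 C, ONE-Glo luminescence endpoint.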

[20] = A CellTox Green Cytotoxicity Assay to monitor cytotoxicity in HEK293 cells - 40 hour (AID 1224871); note: nearly all actives have a fitted effect of over 45% in size
In short: as §2
% is set by controls: 0 for no effect and ±100 for the full control effect.

CNCc1ccc(NC(=O)c2c[nH]c3c2C(=O)CCC3)cc1
inactive: Potency [1] | Potency [2] | Potency [3] | outcome [4] | Potency [5] | Potency [6] | Potency [7] | Potency [8] | Potency [9] | Potency [10] | Potency [11] | Potency [12] | Potency [13] | Potency [14] | Potency [15]

O=C(O)CNC(=O)c1ccccc1I
inactive: Potency [1] | Potency [2] | Potency [3] | outcome [4] | Potency [5] | Potency [7] | Potency [16] | Potency [8] | Potency [9] | Potency [17] | Potency [10] | max response [18] 6.48% | Potency [11] | Potency [12] | Potency [13] | Potency [14] | Potency [15]

CCCCC(CC)COS(=O)(=O)O (stereo not drawn)
inactive: Potency [1] | Potency [2] | Potency [3] | outcome [4] | Potency [5] | Potency [6] | activity change, positive = activation [19] 3.39% | Potency [7] | Potency [16] | Potency [8] | Potency [9] | Potency [17] | Potency [10] | max response [18] -1.73% | Potency [12] | Potency [13] | Potency [14] | Potency [15]

Nc1nc(-c2ccc([N+](=O)[O-])cc2)cs1
inactive: Potency [1] | Potency [2] | Potency [3] | outcome [4] | Potency [5] | Potency [7] | Potency [8] | Potency [9] | Potency [20] | Potency [17] | Potency [10] | max response [18] -14.1% | Potency [11] | Potency [12] | Potency [13] | Potency [14] | Potency [15]

CCCCCCCCCCCCCCCCCC(=O)OCC(CC)CCCC (stereo not drawn)
inactive: Potency [1] | Potency [2] | Potency [3] | outcome [4] | Potency [5] | Potency [7] | Potency [16] | Potency [8] | Potency [9] | Potency [20] | Potency [17] | Potency [10] | max response [18] 2.92% | Potency [11] | Potency [12] | Potency [13] | Potency [14] | Potency [15]

C1=CCC2CC=CC2C1 (stereo not drawn)
inactive: Potency [1] | Potency [2] | Potency [3] | outcome [4] | Potency [5] | Potency [6] | Potency [7] | Potency [16] | Potency [8] | Potency [9] | Potency [20] | Potency [17] | Potency [10] | max response [18] 16.8% | Potency [11] | Potency [12] | Potency [13] | Potency [14] | Potency [15]

COc1cc(NS(=O)(=O)c2ccc(N)cc2)nc(C)n1
inactive: Potency [1] | Potency [2] | Potency [3] | outcome [4] | Potency [5] | Potency [6] | activity change, positive = activation [19] 5.82% [at 42.5 µM] | Potency [16] | Potency [8] | Potency [9] | Potency [20] | Potency [17] | Potency [10] | max response [18] 9.67% | Potency [11] | Potency [12] | Potency [13] | Potency [14] | Potency [15]

Cc1ccc(Cl)cc1N
inactive: Potency [1] | Potency [2] | Potency [3] | outcome [4] | Potency [5] | Potency [7] | Potency [8] | Potency [9] | Potency [20] | Potency [17] | Potency [10] | max response [18] 4.39% | Potency [11] | Potency [12] | Potency [13] | Potency [14] | Potency [15]

COc1ccc(-n2nc(C(F)F)cc2-c2ccc(S(C)=O)cc2)cc1 (stereo not drawn)
inactive: Potency [1] | Potency [2] | Potency [3] | outcome [4] | Potency [5] | Potency [7] | Potency [16] | Potency [8] | Potency [9] | Potency [17] | Potency [10] | max response [18] -24.7% | Potency [11] | Potency [13]

Cc1c[nH]c2ccccc12
inactive: Potency [1] | Potency [2] | Potency [3] | outcome [4] | Potency [5] | Potency [6] | Potency [7] | Potency [16] | Potency [8] | Potency [9] | Potency [20] | Potency [17] | Potency [10] | max response [18] 17.2% | Potency [11] | Potency [12] | Potency [13] | Potency [14] | Potency [15]

c1ccc2sc(SSc3nc4ccccc4s3)nc2c1
inactive: activation [1] -4.06% [at 19 µM] | activity change, negative = cytotoxicity [2] -3.54% [at 15.8 µM] | activation (H2AX phosphorylation) [3] 0.89% [at 31.6 µM] | activation [4] 0.936% [at 15.8 µM] | activity change, negative = cytotoxicity [5] 3.41% [at 31.6 µM] | activity change, negative = cytotoxicity [7] 4.65% [at 15.8 µM] | activity change, negative = cytotoxic [16] 12.7% [at 15.8 µM] | cytotoxicity [8] 4.7% [at 15.8 µM] | activity change, negative = cytotoxic [9] -0.0307% [at 15.8 µM] | activity change, negative = cytotoxicity [17] -1.01% [at 15.8 µM] | viability change, negative = cytotoxic [10] 2.86% [at 15.8 µM] | max response [18] 15.6% | activity change [11] 14.2% [at 15.8 µM, active compounds read high] | cytotoxicity increase [12] 2.16% [at 15.8 µM] | activity change, negative = cytotoxic [13] 1.02% [at 15.8 µM] | cytotoxicity [14] 3.43% [at 15.8 µM] | cytotoxicity increase [15] 16.6% [at 15.8 µM]

CCOC(=O)c1ccc(NC(=O)CN2CCCCC2)cc1
inactive: Potency [1] | Potency [2] | Potency [3] | outcome [4] | Potency [5] | Potency [6] | activity change, positive = activation [19] 5.71% [at 42.5 µM] | Potency [7] | Potency [16] | Potency [8] | Potency [9] | Potency [20] | Potency [17] | Potency [10] | max response [18] -19.4% | Potency [11] | Potency [12] | Potency [13] | Potency [14] | Potency [15]

CCCCCc1ccco1
inactive: Potency [1] | Potency [2] | Potency [3] | outcome [4] | Potency [5] | Potency [7] | Potency [16] | Potency [8] | Potency [9] | Potency [17] | Potency [10] | max response [18] 4.73% | Potency [11] | Potency [13] | Potency [14] | Potency [15]

CSSc1ccoc1C
inactive: Potency [1] | Potency [2] | Potency [3] | outcome [4] | Potency [5] | Potency [7] | Potency [16] | Potency [8] | Potency [9] | Potency [20] | Potency [17] | Potency [10] | max response [18] 0.757% | Potency [11] | Potency [13] | Potency [14] | Potency [15]
